# Test results: PubChem BioAssay AID1508601 (ICCB-Longwood Screening Facility, Harvard Medical School, 2020)
# The whole screen tested about 5,700 compounds, of which about 85 (1%) were called active. No stated cut-off is given here; in the data, active means p53-positive nuclei above about 36% (passing the limit was not always enough); inactive means the rest. Shown is part of a subset that was picked to be rich in actives.
# Tests used:
# [1] = p53 stabilisation in HPV-positive human cells, imaging, p53-positive nuclei imaging, 24 h, 48 h (AID 1508601); conditions: 24/48 h
# [2] = target: Cellular tumor antigen p53 (Homo sapiens) (UniProt P04637); experiment: as above; conditions: 24/48 h, stronger effect = higher value
# Cellular tumor antigen p53 (Homo sapiens), sequence (P04637 whole entry, looked up): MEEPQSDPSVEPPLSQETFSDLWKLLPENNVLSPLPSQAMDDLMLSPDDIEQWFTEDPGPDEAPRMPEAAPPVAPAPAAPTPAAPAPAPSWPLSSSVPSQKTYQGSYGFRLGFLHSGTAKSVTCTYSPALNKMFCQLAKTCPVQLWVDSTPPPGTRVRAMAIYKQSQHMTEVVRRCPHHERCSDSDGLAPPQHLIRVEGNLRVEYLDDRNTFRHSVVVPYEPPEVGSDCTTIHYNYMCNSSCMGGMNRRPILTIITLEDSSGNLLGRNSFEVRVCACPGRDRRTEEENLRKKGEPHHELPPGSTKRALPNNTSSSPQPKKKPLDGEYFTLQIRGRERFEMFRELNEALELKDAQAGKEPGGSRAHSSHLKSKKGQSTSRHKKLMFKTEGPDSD
smiles,measurement,setting,value
O=C(O)c1ccccc1SC1=NS(=O)(=O)c2ccccc21,"nuclei count, normalised","[1]; measured here: cell number at 24 h, Library stock concentration: 500 nM",117%
same,"nuclei count, normalised","[1]; measured here: cell number at 24 h, Library stock concentration: 1.5 uM",119%
same,"nuclei count, normalised","[1]; measured here: cell number at 24 h, Library stock concentration: 4.6 uM",119%
same,"nuclei count, normalised","[1]; measured here: cell number at 24 h, Library stock concentration: 13.7 uM",120%
same,"nuclei count, normalised","[1]; measured here: cell number at 24 h, Library stock concentration: 41 uM",125%
same,"nuclei count, normalised","[1]; measured here: cell number at 24 h, Library stock concentration: 123 uM",126%
same,"nuclei count, normalised","[1]; measured here: cell number at 24 h, Library stock concentration: 370 uM",125%
same,"nuclei count, normalised","[1]; measured here: cell number at 24 h, Library stock concentration: 1.111 mM",119%
same,"nuclei count, normalised","[1]; measured here: cell number at 24 h, Library stock concentration: 3.333 mM",120%
same,"nuclei count, normalised","[1]; measured here: cell number at 24 h, Library stock concentration: 10 mM",112%
same,"nuclei count, normalised","[1]; measured here: cell number at 48 h, Library stock concentration: 500 nM",123%
same,"nuclei count, normalised","[1]; measured here: cell number at 48 h, Library stock concentration: 1.5 uM",121%
same,"nuclei count, normalised","[1]; measured here: cell number at 48 h, Library stock concentration: 4.6 uM",126%
same,"nuclei count, normalised","[1]; measured here: cell number at 48 h, Library stock concentration: 13.7 uM",116%
same,"nuclei count, normalised","[1]; measured here: cell number at 48 h, Library stock concentration: 41 uM",127%
same,"nuclei count, normalised","[1]; measured here: cell number at 48 h, Library stock concentration: 123 uM",121%
same,"nuclei count, normalised","[1]; measured here: cell number at 48 h, Library stock concentration: 370 uM",120%
same,"nuclei count, normalised","[1]; measured here: cell number at 48 h, Library stock concentration: 1.111 mM",117%
same,"nuclei count, normalised","[1]; measured here: cell number at 48 h, Library stock concentration: 3.333 mM",122%
same,"nuclei count, normalised","[1]; measured here: cell number at 48 h, Library stock concentration: 10 mM",111%
same,"p53-positive nuclei, normalised",[2]; Library stock concentration: 500 nM,-0.176% (inactive)
same,"p53-positive nuclei, normalised",[2]; Library stock concentration: 1.5 uM,0.0563% (inactive)
same,"p53-positive nuclei, normalised",[2]; Library stock concentration: 4.6 uM,-0.0688% (inactive)
same,"p53-positive nuclei, normalised",[2]; Library stock concentration: 13.7 uM,0.0271% (inactive)
same,"p53-positive nuclei, normalised",[2]; Library stock concentration: 41 uM,-0.248% (inactive)
same,"p53-positive nuclei, normalised",[2]; Library stock concentration: 123 uM,-0.212% (inactive)
same,"p53-positive nuclei, normalised",[2]; Library stock concentration: 370 uM,0.0436% (inactive)
same,"p53-positive nuclei, normalised",[2]; Library stock concentration: 1.111 mM,0.133% (inactive)
same,"p53-positive nuclei, normalised",[2]; Library stock concentration: 3.333 mM,-0.102% (inactive)
same,"p53-positive nuclei, normalised",[2]; Library stock concentration: 10 mM,0.0746% (inactive)
same,"p53-positive nuclei, normalised","[2]; measured here: p53 positive nuclei at 24 h, Library stock concentration: 500 nM",-0.148%
same,"p53-positive nuclei, normalised","[2]; measured here: p53 positive nuclei at 24 h, Library stock concentration: 1.5 uM",-0.0949%
same,"p53-positive nuclei, normalised","[2]; measured here: p53 positive nuclei at 24 h, Library stock concentration: 4.6 uM",-0.0339%
same,"p53-positive nuclei, normalised","[2]; measured here: p53 positive nuclei at 24 h, Library stock concentration: 13.7 uM",-0.0316%
same,"p53-positive nuclei, normalised","[2]; measured here: p53 positive nuclei at 24 h, Library stock concentration: 41 uM",-0.148%
same,"p53-positive nuclei, normalised","[2]; measured here: p53 positive nuclei at 24 h, Library stock concentration: 123 uM",-0.148%
same,"p53-positive nuclei, normalised","[2]; measured here: p53 positive nuclei at 24 h, Library stock concentration: 370 uM",-0.0409%
same,"p53-positive nuclei, normalised","[2]; measured here: p53 positive nuclei at 24 h, Library stock concentration: 1.111 mM",-0.0917%
same,"p53-positive nuclei, normalised","[2]; measured here: p53 positive nuclei at 24 h, Library stock concentration: 3.333 mM",-0.0904%
same,"p53-positive nuclei, normalised","[2]; measured here: p53 positive nuclei at 24 h, Library stock concentration: 10 mM",-0.0218%
O=C(CCn1cnnn1)N1CCc2[nH]nc(-c3ccc4c(c3)OCO4)c2C1,"nuclei count, normalised","[1]; measured here: cell number at 24 h, concentration not given here",107%
same,"nuclei count, normalised","[1]; measured here: cell number at 48 h, concentration not given here",111%
same,"p53-positive nuclei, normalised",[2]; concentration not given here,0.266% (inactive)
same,"p53-positive nuclei, normalised","[2]; measured here: p53 positive nuclei at 24 h, concentration not given here",0.111%
Cc1ccc([N+](=O)[O-])cc1S(=O)(=O)N(C)N=Cc1cnc2ccc(Br)cn12,"nuclei count, normalised","[1]; measured here: cell number at 24 h, Library stock concentration: 3.33 mM",17.7%
same,"nuclei count, normalised","[1]; measured here: cell number at 48 h, Library stock concentration: 3.33 mM",14.7%
same,"p53-positive nuclei, normalised",[2]; Library stock concentration: 3.33 mM,14.4% (inactive)
same,"p53-positive nuclei, normalised","[2]; measured here: p53 positive nuclei at 24 h, Library stock concentration: 3.33 mM",4.1%
